Source: PubChem BioAssay AID2177 (The Scripps Research Institute Molecular Screening Center, 2009)
Hit rate of the full screen: of about 320,000 compounds, about 1,200 (0.38%) were called active. Only a selection was taken, and actives are over-represented in it overall. Unmarked numbers belong to inactive results.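 The calls were made as follows: active = inhibition above the screen-wide mean plus 3 SD, limit set per campaign (cut at about 26% in these data); inactive = the rest.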

Molecular target: Acyl-protein thioesterase 2 (Homo sapiens) (UniProt O95372)
Test: LYPLA2 inhibitors, primary screen, counter-screen for PME1 inhibitor project, biochemical, fluorescence polarization, FP-Rh probe ABPP (AID 2177);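 also: 0% = LYPLA2 with DMSO and 100% = wells lacking LYPLA2 enzyme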
Conditions: recombinant LYPLA2, FP-Rh probe fluorescence polarization; at 5.9 µM; active compounds read high

Sequence of Acyl-protein thioesterase 2 (Homo sapiens) (O95372 whole entry, looked up): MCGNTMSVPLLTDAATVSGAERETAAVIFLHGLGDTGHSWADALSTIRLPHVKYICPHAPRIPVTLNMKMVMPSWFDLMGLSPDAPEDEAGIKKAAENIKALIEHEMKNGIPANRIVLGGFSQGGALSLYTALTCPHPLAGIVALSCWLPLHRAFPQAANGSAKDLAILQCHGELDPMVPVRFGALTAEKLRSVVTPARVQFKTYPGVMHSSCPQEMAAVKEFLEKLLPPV

| Compound | inhibition |
| --- | --- |
| Cc1ccc(/C=N/NC(=O)COc2ccccc2-c2ccccc2)cc1 | 2.18% |
| Cc1ccc(C(c2sc3nc(C)nn3c2O)N2CCN(c3ccc(F)cc3)CC2)cc1 (configuration not stated) | 36.7% (active) |
| CC1=C(C(=O)OCC2CCCCC2)C(c2ccc(F)cc2)NC(=O)N1 (configuration not stated) | 0.63% |
| COC(=O)c1cc(NC(=O)c2cccnc2)ccc1N1CCOCC1 | 2.91% |
| COc1cc(NS(=O)(=O)c2ccc3ccccc3c2)c2ncccc2c1 | -11.9% |
| O=C(CCCN1C(=O)CSc2ncccc21)N1CCN(c2cccc(C(F)(F)F)c2)CC1 | 63.4% (active) |
| COc1ccc(/C=C/C(=O)Nc2c(C)nn(C)c2C)cc1COc1ccc(Br)cc1 | -4.58% |
| COc1ccc(N2CCN(C(=O)c3cccs3)CC2)cc1 | 8.83% |
| CCOc1ncccc1C(=O)N(CC)CC(=O)Nc1ccc(NC(C)=O)cc1 | -2.58% |
| CCCc1c(C(=O)Nc2ccc(F)cc2)cnn1-c1ccccc1 | -3.93% |
| CC(=O)c1ccc(N2CCN(S(=O)(=O)c3ccc4c(c3)CC(=O)N4C)CC2)cc1 | 4.78% |
| CCCCC[C@H]1CN(C2CCCCC2)C(=O)[C@@H]1CC(=O)NCc1ccc(OC)cc1 | -3.9% |
| COc1cccc(C(=O)Nc2nnc(S(=O)(=O)N3CCOCC3)s2)c1 | -0.08% |
| CC(C)NC(=O)CSc1nnc(COc2ccccc2Cl)o1 | 1.63% |
| COc1ccc(/C=N/NC(=O)c2ccc(Cl)cc2)cc1COC(C)=O | -4.59% |
| Cc1ccc(N2CCN(c3ccc(C)cc3)C2c2ccccn2)cc1 | 3.84% |
| COc1ccc([C@H]2CC(=O)C=C(c3ccc(C)cc3)C2)cc1 | 15.7% |
| COC(=O)/C(=C1\Oc2ccc(C(C)(C)C)cc2S1)C(F)(F)F | -3.77% |
| Cc1ccc(C(c2sc3nc(C)nn3c2O)N2CCN(c3ccccc3)CC2)cc1 (configuration not stated) | 1.64% |
| Cc1ccc(S(=O)(=O)N(CC(=O)NCc2ccco2)c2ccccc2C)cc1 | -4.36% |
| COc1ccc(-c2nc(CS(=O)CC(=O)NCc3ccccc3)c(C)o2)cc1OC (configuration not stated) | 0.93% |
| Cc1cc(OCCCN2CCN(Cc3ccccc3)CC2)ccc1[N+](=O)[O-] | 34.3% (active) |
| O=C(c1ccco1)N1CCN(C(=S)Nc2cc(F)cc(F)c2)CC1 | 33.1% (active) |
| O=C1C2C3C=CC(C3)C2C(=O)N1c1ccc(-c2nc3ccccc3c(=O)o2)cc1 (configuration not stated) | 1.58% |
| O=C(COc1ccc(Cl)cc1)N1CCN(c2cccc(C(F)(F)F)c2)CC1 | 69.5% (active) |
| O=C(c1cc(-c2ccc(Cl)cc2)on1)N1CCN(c2ccccc2)CC1 | 31.3% (active) |
| Cc1ccc(C(=O)Cn2cc([N+](=O)[O-])nc2C)cc1 | 14.3% |
